Data: publication PMC4336329 (PLoS ONE, 2015)
The whole screen tested about 310,000 compounds, of which about 14,000 (4.5%) showed an effect of 50% or more. The effect is printed as a negative number. Shown is part of a subset that was picked to be rich in strong results.

The compounds below were run against human ether-à-go-go-related gene (hERG) potassium channel (human, UniProt Q12809) (assay: primary screen, population patch clamp on CHO cells stably expressing hERG; higher = less effect of the substance).
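Note: peak tail current of the secondary pulse compared with the same well before compound.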

human ether-à-go-go-related gene (hERG) potassium channel, sequence (Q12809 whole entry, looked up): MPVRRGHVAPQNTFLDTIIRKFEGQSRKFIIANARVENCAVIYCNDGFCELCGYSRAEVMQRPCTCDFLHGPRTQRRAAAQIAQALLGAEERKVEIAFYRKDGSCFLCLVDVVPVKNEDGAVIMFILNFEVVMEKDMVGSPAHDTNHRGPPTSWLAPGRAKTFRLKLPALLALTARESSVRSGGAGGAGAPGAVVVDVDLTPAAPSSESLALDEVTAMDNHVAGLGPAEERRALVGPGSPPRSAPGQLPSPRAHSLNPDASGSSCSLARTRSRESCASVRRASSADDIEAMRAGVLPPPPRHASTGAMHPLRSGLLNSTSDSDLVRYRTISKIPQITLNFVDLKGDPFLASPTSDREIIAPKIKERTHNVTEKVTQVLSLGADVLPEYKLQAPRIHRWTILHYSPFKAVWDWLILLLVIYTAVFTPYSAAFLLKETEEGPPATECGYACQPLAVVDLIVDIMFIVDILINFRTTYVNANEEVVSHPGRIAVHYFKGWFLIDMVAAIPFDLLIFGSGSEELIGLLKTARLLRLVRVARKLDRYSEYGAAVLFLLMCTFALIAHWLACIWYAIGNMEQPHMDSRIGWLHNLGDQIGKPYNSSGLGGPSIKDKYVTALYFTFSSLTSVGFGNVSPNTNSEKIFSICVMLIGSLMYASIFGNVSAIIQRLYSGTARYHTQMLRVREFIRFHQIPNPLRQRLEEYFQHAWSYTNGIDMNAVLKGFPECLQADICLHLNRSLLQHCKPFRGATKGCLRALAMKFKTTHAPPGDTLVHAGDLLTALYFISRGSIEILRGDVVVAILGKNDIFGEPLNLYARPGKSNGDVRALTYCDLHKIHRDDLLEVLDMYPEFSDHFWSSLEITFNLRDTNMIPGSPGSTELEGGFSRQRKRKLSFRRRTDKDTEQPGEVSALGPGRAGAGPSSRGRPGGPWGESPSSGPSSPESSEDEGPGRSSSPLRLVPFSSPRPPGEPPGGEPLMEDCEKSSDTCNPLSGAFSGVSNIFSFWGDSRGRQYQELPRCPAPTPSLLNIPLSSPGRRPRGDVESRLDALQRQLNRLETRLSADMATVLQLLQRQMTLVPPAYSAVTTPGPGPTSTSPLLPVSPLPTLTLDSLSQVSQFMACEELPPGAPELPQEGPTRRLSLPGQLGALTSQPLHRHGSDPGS

| SMILES | hERG current change (%, negative = inhibition) at 10uM [%] |
| --- | --- |
| CCOC(=O)CC(=O)CSc1ccc2nnc(-c3ccccc3)n2n1 | -71.7 |
| N=c1n(Cc2ccccc2)c2ccccc2n1Cc1ccccc1 | -62.1 |
| Cc1ccc(S(=O)(=O)N(C)C)cc1NC(=O)COC(=O)/C=C/c1ccc2c(c1)OCO2 | -9.63 |
| COc1ccc(Nc2cc(Nc3ccccc3)ncn2)cc1 | 11.5 |
| COc1cc(NC(=O)NCC2CCN(Cc3ccccc3C)CC2)cc(OC)c1OC | -2.71 |
| CSc1ccccc1NC(=O)CN(C1CCCCC1)S(C)(=O)=O | -1.49 |
| O=C(Nc1ccc(Cl)cn1)c1cccc(S(=O)(=O)N2CCOCC2)c1 | -65.4 |
| CCOC(=O)NNc1nncc2ccccc12.Cl | 2.17 |
| O=C(O)c1cccc(N(CCO)CCO)c1 | -1.13 |
| O=C(NCCN1CCCCC1)Nc1ccc([N+](=O)[O-])cc1 | -41.4 |
| O=c1c2ccccc2nc(SCc2cc(F)cc3c2OCOC3)n1Cc1ccco1 | -2.26 |
| CN1CCN(c2ccccc2NC(=O)c2ccc(N3CCCC3)c([N+](=O)[O-])c2)CC1 | -48.5 |
| COC(=O)c1c(S(C)(=O)=O)nc(-c2ccccc2)[nH]c1=O | -2.13 |
| CCOC(=O)c1ccc2c(c1)nc(-c1ccc(F)cc1)c1nccn12 | 5.55 |
| Cc1cccc(C(=O)NCC2CCN(C(=O)c3cccc(C)c3)CC2)c1 | -51.2 |
| CCC(C)N(CCNC(=O)CC1Oc2ccccc2NC1=O)C1CCCCC1 (stereo not shown) | -57.7 |
| COc1ccc(C(=O)N/C(=C\c2cn(C)c3ccccc23)C(=O)N2CCN(C)CC2)cc1OC | -3.26 |
| O=C1CS/C(=N/N=C/c2ccccc2)N1Cc1ccco1 | 1.4 |
| CSc1ncccc1C(=O)N1CCN(S(=O)(=O)c2ccc3ccccc3c2)CC1 | -34.9 |
| CCOC(=O)C1CCCN(c2c(N3CCC(N4CCCCC4)CC3)c(=O)c2=O)C1 (stereo not shown) | -0.665 |
| N#Cc1cc(NC2CCCC2)c([N+](=O)[O-])cc1C#N | -5.68 |
| CCOC(=O)c1cn(CC)c2ccc(S(=O)(=O)N3CC(C)CC(C)C3)cc2c1=O (stereo not shown) | -21.7 |
| CC(C)(C)/C=N/NC(=O)CNC(=O)c1ccc2c(c1)OCCO2 | 15.6 |
| CCOC(=O)N1CCN(c2c(-c3ccccc3)c3cc(Cl)ccc3[nH]c2=O)CC1 | -11.4 |
| CN(C(=O)COC(=O)C1c2ccccc2Oc2ccccc21)C1CCS(=O)(=O)C1 (stereo not shown) | 4.56 |

| SMILES | hERG current change (%, negative = inhibition) at 10uM [%] |
| --- | --- |
| CC(C)c1cc(C(=O)O)n(-c2ccccc2)n1 | 12.1 |
| COC(=O)Nc1ccc2c(c1)N(C(=O)CCN1CCOCC1)c1ccccc1S2.Cl | 2.68 |
| Cn1c(CN2CCOCC2)nnc1SCC(=O)Nc1cccc(C(F)(F)F)c1 | -1.04 |
| O=C(CC1CCCC1)Nc1cc(C(F)(F)F)ccc1-n1cncn1 | -10.4 |
| Cc1ccccc1OCC(=O)N/N=C/c1cccn1C | 7.04 |
| O=C(Nc1cc(C(F)(F)F)ccc1N1CCOCC1)c1cccnc1 | -42.3 |
| COc1ccc(NCc2ccc(OC)c(OC)c2)cc1 | 2.67 |
| COc1ccc(N2CCN(C(=O)C3CCN(S(=O)(=O)c4ccc(F)cc4)CC3)CC2)cc1 | -48.3 |
| CCCCCCn1cc(C(=O)O)c(=O)c2ccccc21 | -75.8 |
| Cc1ccc(NC(=O)C(C)OC(=O)/C=C/c2ccccc2)cc1 (stereo not shown) | 23 |
| CCN1CCN(Cc2ccc(OC(F)(F)F)cc2)CC1 | -26.6 |
| CCOC(=O)COc1c(Br)cc(/C=C2\SC(=O)N(CC(=O)N3CCCC3)C2=O)cc1OC | -24 |
| Cc1ccc(-c2csc3nc4c5ccccc5c(NCCCN(C)C)nn4c(=O)c23)cc1 | -78 |
| CCn1cc(C(=O)NCc2ccco2)c(=O)c2cc(S(=O)(=O)N3CCC(C)CC3)ccc21 | -36.5 |
| CCOC(=O)c1cc2c(=O)n3ccccc3nc2n(Cc2ccco2)c1=NC(=O)c1cccc(OC)c1 | -43.8 |
| O=C(Nc1ccc(S(=O)(=O)N2CCCCCC2)cc1)c1ccco1 | -72.5 |
| COc1cc2nc(N3CCN(C(=O)[C@H]4COc5ccccc5O4)CC3)nc(N)c2cc1OC | -37.7 |
| c1ccc(CN2CCC(Nc3ncnc4sccc34)CC2)cc1 | -66.9 |
| COC(=O)c1ccc(Cl)c(NC(=O)CN(c2ccc3c(c2)OCO3)S(C)(=O)=O)c1 | 7.68 |
| O=C(CC(SCCO)c1ccc([N+](=O)[O-])cc1)c1ccco1 (stereo not shown) | -35.7 |
| Cc1cc(C)c2c(CN3CCN(Cc4ccccc4)CC3)cc(=O)oc2c1.Cl | -66.9 |
| COc1ccc(-n2c(CNc3ccc(C)cc3)nnc2SCC(=O)Nc2nc(-c3ccccc3)cs2)cc1 | -23.1 |
| CCc1ccccc1NC(=O)c1cc(S(=O)(=O)N(C)C)ccc1N1CCCC1 | -32.2 |
| CCCCNC(=O)[C@H]1C[C@H]1[C@@H](O)[C@H](CO)NC(=O)[C@H](COCc1ccccc1)NC(=O)OC(C)(C)C | 21.5 |
| C=CCN1C(=O)c2ccc(C(=O)N(C)CC(=O)Nc3ccccc3Br)cc2C1=O | 4.17 |

| SMILES | hERG current change (%, negative = inhibition) at 10uM [%] |
| --- | --- |
| O=c1[nH]c(C2CCN(S(=O)(=O)c3ccc(F)cc3)CC2)nc2c1nnn2Cc1ccc2c(c1)OCCO2 | 11.1 |
| CC(c1ccccc1)n1c(N2CCNCC2)nc2c1c(=O)[nH]c(=O)n2C (stereo not shown) | 6.32 |
| CC1CCN(C(=O)CSc2ccc(-c3ccccc3)nn2)CC1 | -11.8 |
| O=C(COc1ccc(Cl)cc1Cl)N1CCN(C(=O)c2ccco2)CC1 | 20.6 |
| O=C(c1ccc2c(c1)N(Cc1ccccc1)CCS2)N1CCOCC1 | -29.7 |
| O=C(CN(Cc1ccccc1F)C(=O)c1ccco1)NCc1ccc(F)cc1 | -50.7 |
| O=C(CCc1ccccc1)Nc1cc2c(cc1Cl)OCCO2 | -7.19 |
| O=C(C1CCCN(Cc2ccccc2)C1)N1CCCCC1.O=C(O)C(=O)O (stereo not shown) | 11.3 |
| COc1ccccc1CNS(=O)(=O)c1ccc2c(c1)NC(=O)CS2 | -1.59 |
| CCCN(CC1CC1)C(=O)COc1ccccc1C(=O)NCc1ccccc1 | -56 |
| Cc1cc(NC(=O)CN2C(=O)NC(C)(c3ccccc3)C2=O)no1 (stereo not shown) | -55.5 |
| CC(=O)c1ccc(NC(=O)c2ccc(COc3ccccc3[N+](=O)[O-])o2)cc1 | -8.46 |
| CCCCn1c(N)c(N(Cc2ccccc2OC)C(=O)c2cc(=O)[nH]c3ccccc23)c(=O)[nH]c1=O | 17.1 |
| COc1ccc(-c2c[n+]3c4n2CCCCC4=C(c2ccc(Br)cc2)C3)cc1.[Br-] | -75.1 |
| CCOC(=O)C1(Cc2cccc(Cl)c2)CCCN(C(=O)c2cc(C)on2)C1 (stereo not shown) | -9.8 |
| Cn1cc(CN2CCCC(CNC(=O)c3ccc4c(c3)OCO4)C2)c2ccccc21 (stereo not shown) | -43.6 |
| CCc1ccc(Nc2n[n+](-c3ccccc3)c(-c3ccc(SC)cc3)s2)cc1.[Cl-] | -2.72 |
| CN(CCc1cnn(C)c1)Cc1cn[nH]c1-c1ccc(-c2ccccc2)cc1 | -66.6 |
| O=C(c1ccc(S(=O)(=O)Nc2ccc(F)cc2)cc1)N1CCN(C(=O)c2ccco2)CC1 | -29.4 |
| CC(C)CNC(=O)C(=O)NC1CCCC1 | 11.7 |
| COc1ccc(CCNS(=O)(=O)c2ccc(S(=O)(=O)N3CCCC3)cc2)cc1OC | -6.61 |
| Cc1ccc(N)c(N)c1 | 6.61 |
| COc1ccc(/C=N/N=C/c2ccc(OC)cc2)cc1 | 14 |
| CC(C)N(Cc1nc(-c2ccc(Cl)cc2)no1)Cc1nccn1C | -50.4 |
| COC(=O)c1cc2sc(Cl)cc2n1Cc1nc(-c2ccccc2)oc1C | 3.5 |

| SMILES | hERG current change (%, negative = inhibition) at 10uM [%] |
| --- | --- |
| CN(c1ccc(OCC(=O)N2CCCCC2)cc1)S(=O)(=O)c1cccs1 | -11.2 |
| CN(C)CCCN(C(=O)COc1ccccc1)c1nc2ccc(Cl)cc2s1.Cl | -67.1 |
| CCN(CC)S(=O)(=O)c1cccc(-c2cn3cc(C)ccc3n2)c1 | -9.87 |
| O=C(N/N=C/c1ccc(O)cc1)c1csc2c1CCCC2 | -19.7 |
| O=C(c1ccccc1)N(Cc1cccs1)C1CCS(=O)(=O)C1 (stereo not shown) | 12 |
| COc1cc(C)c(Br)cc1S(=O)(=O)NCCCN1CCOCC1 | 9.66 |
| Nc1nc2ccccc2n1CCOc1ccc(F)cc1 | -67.9 |
| Cc1[nH]c2ccccc2c1C(C[N+](=O)[O-])c1cccc(O)c1 (stereo not shown) | 8.53 |
| OC(CNC1Cc2ccccc2C1)COc1ccc(F)cc1 (stereo not shown) | -49.1 |
| O=C1N=C(N2CCOCC2)S/C1=C\C=C/c1ccccc1 | -58.2 |
| CCCn1c(CN2CCN(C(=O)OCC)CC2)nc2cc(NC(C)=O)ccc21 | 12.8 |
| Cc1cc(C)n2nc(C(=O)OCC(=O)Nc3ccc4c(c3)OCCO4)nc2n1 | 3.56 |
| O=C(CN1C(=O)C2C3c4ccccc4C(c4ccccc43)C2C1=O)Nc1cccc(C(=O)O)c1 (stereo not shown) | -10.3 |
| CCOC(=O)CNS(=O)(=O)c1cc(-c2nn(C)c(=O)c3ccccc23)ccc1C | -52.8 |
| CCOc1cc(NC(=O)c2ccccn2)c(OCC)cc1NC(=O)c1ccc(C)cc1 | -13.7 |
| COc1ccccc1OCC(=O)NCCSCc1ccccc1Cl | -22.6 |
| O[C@@H]1CCCN2CCc3c([nH]c4ccccc34)[C@H]12 | 10.9 |
| CNC(=O)COC(=O)c1ccc(NC(=O)CC#N)cc1 | 11.9 |
| Cc1csc2c(NC3CCN(Cc4ccccc4)CC3)ncnc12 | -31.8 |
| Cc1c(CCC(=O)NCCCn2ccnc2)c(=O)oc2cc3occ(C(C)(C)C)c3cc12 | -77.7 |
| Cc1[nH]c2ccc(Cl)cc2c(=O)c1CN1CCCC1 | 1.86 |
| CCn1cc(C(=O)NCC2CCCO2)c(=O)c2cc(S(=O)(=O)N3CCCCCC3)ccc21 (stereo not shown) | -51.3 |
